# Laboratory results from PubChem BioAssay AID651598 (Sanford-Burnham Center for Chemical Genomics, 2012).
# Values joined by “and” are separate entries in the source; they are usually repeats but may differ in a detail not shown here. Equal entries are not always repeated.
# Target: C-X-C chemokine receptor type 6 (Homo sapiens) (UniProt O00574)
# Experiment: apelin receptor (APJ) antagonists, SAR follow-up, counter-screen for CXCR6 antagonist project, cell-based, beta-arrestin, DiscoveRx, panel, CHO-K1 (AID 651598)
# Details: CHO-K1 PathHunter beta-arrestin luminescence, antagonist mode; run 2, at 80 µM (top of the series)
# Chain of C-X-C chemokine receptor type 6 (Homo sapiens) (O00574 whole entry, looked up): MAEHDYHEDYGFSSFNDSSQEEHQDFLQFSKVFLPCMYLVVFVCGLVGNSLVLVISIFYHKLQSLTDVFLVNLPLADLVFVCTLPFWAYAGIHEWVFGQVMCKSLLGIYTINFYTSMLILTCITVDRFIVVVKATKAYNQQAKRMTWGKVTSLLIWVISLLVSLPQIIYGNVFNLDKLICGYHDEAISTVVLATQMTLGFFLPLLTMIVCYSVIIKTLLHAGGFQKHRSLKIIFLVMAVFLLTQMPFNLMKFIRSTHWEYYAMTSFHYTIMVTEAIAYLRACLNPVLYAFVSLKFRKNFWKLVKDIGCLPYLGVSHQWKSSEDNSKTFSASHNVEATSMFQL
row,Compound,inhibition
1,COc1cc(C(=O)NC2CC3CCCC(C2)N3CC(=O)Nc2ccccc2)cc(OC)c1OC (stereo not drawn),88.2% and 52.1% and 24.9%
2,COc1cc(C(=O)NC2CC3CCC(C2)N3CC(=O)Nc2ccccc2)cc(OC)c1OC (stereo not drawn),48.5% and 18.7%
3,COc1cc(C(=O)NC2CCN(CC(=O)Nc3ccccc3)CC2)cc(OC)c1OC,25.1%
